Measured values as given in PubChem BioAssay (NCI).
“And” between values parts separate entries of the source, which are not always exact repeats. Equal values may be shown once. About 83,000 compounds went through this panel and 20% of them were active in at least one assay; those are over-represented in the sample as a whole.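 Testing used 96-well plates and a 48-hour single-concentration exposure. Example: -40 means 40% of the starting cells died.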 The source made the active and inactive calls. The calls were made as follows: active = growth percent below 10; inactive = the rest.

Assays:
Test in all cases: NCI-60 one-dose screen, 48 h (100 = growth as untreated, 0 = no growth, -100 = all killed)
SK-MEL-2 melanoma = test system: SK-MEL-2 melanoma
EKVX NSCLC = test system: EKVX NSCLC
SN12C renal = test system: SN12C renal
UO-31 renal = test system: UO-31 renal
TK-10 renal = test system: TK-10 renal
ACHN renal = test system: ACHN renal
CAKI-1 renal = test system: CAKI-1 renal
A498 renal = test system: A498 renal
CCRF-CEM leukemia = test system: CCRF-CEM leukemia
MOLT-4 leukemia = test system: MOLT-4 leukemia

Measured: growth

COc1ccc2sc3cccc(NCCN(C)C)c3c(=O)c2c1
77.8% (inactive) and 5.39% (active): A498 renal; 10 µM
23.8% (inactive) and -29.8% (active): CAKI-1 renal; 10 µM
active: MOLT-4 leukemia; 10 µM 8.84% and -15.2%
inactive: SK-MEL-2 melanoma; 10 µM 77.3% and 70.7% | EKVX NSCLC; 10 µM 26.2% | TK-10 renal; 10 µM 36.1% and 32.2% | CCRF-CEM leukemia; 10 µM 21.3%
21.3% (inactive) and -28.3% (active): ACHN renal; 10 µM
17.4% (inactive) and -2.55% (active): UO-31 renal; 10 µM
45.1% (inactive) and 9.54% (active): SN12C renal; 10 µM

CC[C@@]1(O)C(=O)OCc2c1cc1n(c2=O)Cc2cc3c(CN(C)C)c(O)ccc3nc2-1
9.24% (active) and 18.9% (inactive): EKVX NSCLC; 10 µM
inactive: SN12C renal; 10 µM 13.6% and 14.3%
active: SK-MEL-2 melanoma; 10 µM -36.9% and -18.1% | UO-31 renal; 10 µM -45.7% and -74.6% | TK-10 renal; 10 µM 2.54% and -4.42% | ACHN renal; 10 µM -40% and -40.5% | CAKI-1 renal; 10 µM -35% and -16.2% | A498 renal; 10 µM -50.8% and -69.4% | CCRF-CEM leukemia; 10 µM -28.7% | MOLT-4 leukemia; 10 µM -3.69% and -19.2%

CC/C(=C(\c1ccccc1)c1ccc(OCCN(C)C)cc1)c1ccccc1
active: SK-MEL-2 melanoma; 12.5 µM -50% | UO-31 renal; 12.5 µM -62.4% | CAKI-1 renal; 12.5 µM 9.74% | A498 renal; 12.5 µM -6.6% | CCRF-CEM leukemia; 12.5 µM -14.1% | MOLT-4 leukemia; 12.5 µM -10.8%
inactive: SK-MEL-2 melanoma; 10 µM 68.5% | EKVX NSCLC; 10 µM 60% | EKVX NSCLC; 12.5 µM 36.5% | SN12C renal; 10 µM 47.7% | SN12C renal; 12.5 µM 37.1% | UO-31 renal; 10 µM 40.3% | TK-10 renal; 10 µM 51.9% | TK-10 renal; 12.5 µM 56.2% | ACHN renal; 10 µM 60.6% | ACHN renal; 12.5 µM 25.9% | CAKI-1 renal; 10 µM 29.1% | A498 renal; 10 µM 64.1% | CCRF-CEM leukemia; 10 µM 34.6% | MOLT-4 leukemia; 10 µM 33.3%

CN(Cc1cnc2nc(N)nc(N)c2n1)c1ccc(C(=O)N[C@@H](CCC(=O)O)C(=O)O)cc1
inactive: SK-MEL-2 melanoma; 2.5 µM 93.1% | SK-MEL-2 melanoma; 10 µM 83.2% | EKVX NSCLC; 2.5 µM 41.5% | EKVX NSCLC; 10 µM 47% | SN12C renal; 2.5 µM 33.3% | SN12C renal; 10 µM 26.9% | UO-31 renal; 2.5 µM 37.8% | UO-31 renal; 10 µM 32.3% | TK-10 renal; 2.5 µM 66.9% | TK-10 renal; 10 µM 67.7% | ACHN renal; 2.5 µM 24.9% | ACHN renal; 10 µM 29.4% | CAKI-1 renal; 2.5 µM 19.2% | CAKI-1 renal; 10 µM 15.5% | CCRF-CEM leukemia; 2.5 µM 12.9% | CCRF-CEM leukemia; 10 µM 18.8% | MOLT-4 leukemia; 2.5 µM 14.7% | MOLT-4 leukemia; 10 µM 10.9%
active: A498 renal; 2.5 µM -11.8%
